In PubChem BioAssay AID1117293 (Broad Institute, 2014):
Measured potencies and affinities stand elsewhere. Results filed as inconclusive are left out. Unmarked numbers belong to inactive results. The source made the active and inactive calls.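 Rule for the calls: active = cytotoxic in every repeat run, with fitted half-maximal concentration at most twice the top tested dose; inconclusive = runs disagree, or flat partial drop, or poor curve fit; inactive = inactive in every run.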

Assay: HEK293T cell cytotoxicity, dose response, cytotoxicity control, CellTiter-Glo luminescence, dry powder, set 20 (AID 1117293)
Conditions: HEK293T viability, CellTiter-Glo ATP luminescence, 72 h; series mostly up to 26 µM; activity change, negative = cytotoxicity: at the top concentration

SMILES	activity change, negative = cytotoxicity	outcome
COc1ccc(C(=O)Nc2cc(C)ccc2N2CCCCC2)cc1S(=O)(=O)O	-1.51%	
CC(=O)N1CCN(C(=O)CNC(=O)Nc2ccc(C)cc2)CC1	-21.5%	
O=S(=O)(Nc1cc(C(F)(F)F)ccc1N1CCCCC1)c1ccc(Br)cc1	-7.61%	
COc1ccc(C(=O)Nc2cccc(C(F)(F)F)c2)cc1S(=O)(=O)O	-16.2%	
COc1ccc(C(=O)O)cc1S(=O)(=O)N1CCN(c2ccc(C(F)(F)F)cc2N)CC1	8.49%	
CC(=O)N1CCN(C(=O)C2(NC(=O)NC(C)(C)C)CCCCC2)CC1	-21.7%	
COc1ccc(C(=O)Nc2cc(C(F)(F)F)ccc2N2CCOCC2)cc1S(=O)(=O)O	-8.67%	
COc1ccc(C(=O)Nc2cc(F)ccc2N2CCCCC2)cc1S(=O)(=O)O	-5.87%	
O=S(=O)(Nc1cc(C(F)(F)F)ccc1N1CCCCC1)c1ccc(F)cc1	-23.4%	
COc1ccc(C(=O)Nc2cc(C(F)(F)F)ccc2N2CCCC2)cc1S(=O)(=O)O	-14.3%	
COc1ccc(C(=O)O)cc1S(=O)(=O)Nc1cccc(N2CCCCC2)c1C(F)(F)F	10.9%	
NC(=NCCc1c[nH]c2ccccc12)NS(=O)(=O)c1cc(F)ccc1F	-14.3%	
COc1ccc(C(=O)O)cc1S(=O)(=O)Nc1cc(C(F)(F)F)ccc1N1CCCCC1		inactive
O=S(=O)(O)c1ccc(N2N=C(c3ccccc3)CC2c2ccccc2)cc1 (centres undefined)	-6.63%	
COc1ccc(C(=O)O)cc1S(=O)(=O)Nc1cc(C(F)(F)F)ccc1N1CCN(C(C)=O)CC1	-2.37%	
CC(=O)N1CCN(C(=O)C(C)(C)NC(=O)Nc2ccc(C)cc2)CC1	-10.8%	
COc1ccc(C(=O)Nc2ccccc2N2CCCCC2)cc1S(=O)(=O)O	-2.25%	
CC(=O)N1CCN(C(=O)C2(NC(=O)Nc3ccc(C)cc3)CC2)CC1	-6.62%	
CC(=O)N1CCN(C(=O)C2(NC(=O)Nc3ccc(C(C)C)cc3)CCCCC2)CC1	-3.9%	
CC(=O)N1CCN(C(=O)C2(NC(=O)NCCc3ccccc3)CCCCC2)CC1	-9.03%	
CC(=O)N1CCN(C(=O)C2(NC(=O)Nc3ccc(C(F)(F)F)cc3)CCCC2)CC1	-14.6%	
O=C(Nc1cc(C(F)(F)F)ccc1N1CCCCC1)c1ccc(S(=O)(=O)O)cc1	8.17%	
CC(=O)N1CCN(C(=O)C2(NC(=O)Nc3ccc(F)cc3)CCCCC2)CC1	-2.65%	
CC(=O)N1CCN(C(=O)C2CCCN2C(=O)Nc2ccc(C)cc2)CC1 (centres undefined)	3.43%	
